Sampled rows, rich in hits. Any-hit rate of the full collection: about 3.1%.
GSIS activator: primary screen for activators of insulin secretion dependent on glucose, INS-1E cells, GLuc reporter luminescence. INS-1E GLuc reporter insulin secretion, 2-3 h. activation, % at 16.6 µM. actives 0.61% (n = 370,000). AID 743287;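 active = lowest replicate activation of at least 40%, so every replicate reaches that level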;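 note: 0% = median of neutral control wells and 100% = median of IBMX positive control wells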
DENV2 CPE rescue: DENV2-induced cell death inhibition. actives 1.7% (n = 350,000). DENV2-infected cells, cytopathic effect rescue, plate reader. CPE inhibition, % at 9.99 µM. AID 651640; in the data active = CPE inhibition above about 20%, passing the limit was not always enough; tested in BHK-21 cells;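 note: 0% = median of neutral control wells and 100% = median of positive control wells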
AF4-AF9 inh: inhibitors of human MLL-AF4/AF9 interaction | P42568 | AlphaScreen, biotin-AF4 peptide binding to FLAG-AF9 | inhibition, % at 10 µM | actives 0.47% (n = 350,000) | AID 651704;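 active = every replicate reaching a set inhibition limit, whatever the replicate mean, cut at about 25% in these data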;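 note: 0% = plate neutral control median and 100% = total signal loss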
Target sequence (P42568 whole entry, looked up): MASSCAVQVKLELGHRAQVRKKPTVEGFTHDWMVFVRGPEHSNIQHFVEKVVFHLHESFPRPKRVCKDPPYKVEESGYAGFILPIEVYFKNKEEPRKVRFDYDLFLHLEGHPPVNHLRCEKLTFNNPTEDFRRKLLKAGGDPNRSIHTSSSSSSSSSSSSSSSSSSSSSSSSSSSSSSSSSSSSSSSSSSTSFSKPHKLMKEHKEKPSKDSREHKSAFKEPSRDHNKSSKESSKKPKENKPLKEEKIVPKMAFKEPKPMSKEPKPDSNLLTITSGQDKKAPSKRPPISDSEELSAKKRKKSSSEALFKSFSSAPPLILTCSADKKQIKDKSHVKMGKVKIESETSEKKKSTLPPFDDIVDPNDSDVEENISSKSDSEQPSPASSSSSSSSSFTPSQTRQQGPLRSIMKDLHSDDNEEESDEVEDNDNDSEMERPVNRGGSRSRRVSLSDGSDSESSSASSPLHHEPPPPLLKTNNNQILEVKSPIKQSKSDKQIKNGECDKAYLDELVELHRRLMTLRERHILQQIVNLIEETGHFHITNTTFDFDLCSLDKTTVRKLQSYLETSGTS
RAD54 branch: inhibitors of human RAD54 branch migration; Q92698; RAD54 Holliday junction branch migration, FAM/BHQ fluorescence; inhibition, % at 10.4 µM; actives 0.14% (n = 360,000); AID 602329;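 active = mean normalized replicate activity at least 40 and at least half of replicates scoring 40 or more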;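 note: 0% = median of neutral control wells and 100% = median of positive control wells; inhibitors cause a drop in the FAM fluorescence signal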
RAD52 anneal inh: inhibitors of human RAD52 DNA annealing. recombinant RAD52 DNA annealing, FRET fluorescence. actives 0.46% (n = 360,000). P43351. AID 651710. inhibition, % at 18.7 µM;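 active = every replicate showing at least 50% inhibition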
dFosB act: mouse delta FosB homodimer activation; P13346; purified delta FosB, TAMRA-CDK5 oligo fluorescence polarization; percent of positive-control signal above neutral wells; activation, % at 25 µM; actives 0.99% (n = 340,000); AID 493131;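 active = mean activation above about 17%, with every replicate also reaching it, limit read from the data, passing the limit was not always enough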
* hit, by the source's call; x = not tested or not shown.

SMILES	GSIS activator	DENV2 CPE rescue	AF4-AF9 inh	RAD54 branch	RAD52 anneal inh	dFosB act
O=C(c1cccs1)N(Cc1ccccn1)Cc1ccco1	73.1*	x	x	1.1	x	3.0
CNC[C@@H]1Oc2cc(C#CC3(O)CCCC3)ccc2S(=O)(=O)N([C@@H](C)CO)C[C@@H]1C	-3.6	-0.7	0.8	-9.2	-20.0	x
CCOC(=O)c1ccccc1NC(=O)CN(c1ccccc1OC)S(C)(=O)=O	62.1*	x	x	6.6	x	-10.7
COc1ccc(S(=O)(=O)Nc2ccc3c(c2)[C@H]2C[C@@H](CC(=O)NCC4CC4)O[C@H](CO)[C@H]2O3)cc1	5.3	-4.5	14.6	-24.3	21.4	x
C[C@@H]1CN([C@H](C)CO)C(=O)Cc2cc(NC(=O)Nc3cccc4ccccc34)ccc2O[C@@H]1CN(C)C(=O)NC1CCCCC1	x	22.0*	-0.8	-0.9	-3.5	x
O=C(COc1cccc2cccnc12)N/N=C/c1ccc(O)cc1	4.2	-8.6	-7.1	-0.4	0.1	18.5*
CC(=O)CC(=O)O[C@@H]1C=C[C@H](NC(=O)OC(C)(C)C)C1	-14.7	29.4*	-0.9	x	5.7	x
COc1ccc(OC(=O)N(C)C[C@@H]2OCc3ccccc3-c3ccccc3C(=O)N([C@@H](C)CO)C[C@@H]2C)cc1	-10.3	-0.5	-2.7	-3.1	-4.9	x
O=C(C[C@@H]1C[C@@H]2c3cc(NC(=O)Nc4ccccc4F)ccc3O[C@@H]2[C@H](CO)O1)NCC1CC1	11.6	67.6*	0.4	-5.0	-10.2	x
Cc1noc(C)c1NC(=O)Nc1cccc2c1O[C@@H](CN(C)C(=O)Nc1c(C)noc1C)[C@H](C)CN([C@@H](C)CO)C2=O	6.3	14.2	-2.1	9.3	2.0	x
COc1ccc(C2NCCc3c2[nH]c2ccccc32)cc1CSc1nc2ccccc2s1 (stereo not drawn)	-25.2	-5.0	10.3	x	-2.7	79.8*
O=C(C[C@H]1C[C@H]2c3cc(NC(=O)NC4CCCC4)ccc3O[C@H]2[C@@H](CO)O1)NCc1ccccc1	23.7	-15.1	-1.5	-8.5	0.5	x
O=C(Nc1ccc(-c2ccccc2)cc1)c1ccc2c(c1)S(=O)(=O)c1ccccc1C2=O	-6.6	-15.8	-14.6	0.1	-22.2	-7.3
COc1ccc(S(=O)(=O)Nc2ccc3c(c2)C(=O)N([C@@H](C)CO)C[C@H](C)[C@@H](CN(C)C(=O)Nc2ccc(C(F)(F)F)cc2)OCCCC[C@H](C)O3)cc1	2.7	106.4*	-0.2	-6.6	-48.5	x
C=C(CN(C)C)C(=O)c1cc(C)ccc1C	89.7*	-0.7	-6.1	x	-9.2	-3.7
C[C@@H]1CN([C@@H](C)CO)C(=O)c2cc(NS(=O)(=O)c3cccs3)ccc2O[C@@H]1CN(C)S(=O)(=O)c1ccc(Cl)cc1	-9.6	0.5	-0.6	12.0	-7.5	x
O=[N+]([O-])c1c(NCCCO)cc(N2CCCCCC2)c2nonc12	x	37.4*	-1.7	8.7	-13.5	-7.6
C[C@@H]1CCCCO[C@H](CN(C)Cc2ccc3c(c2)OCO3)[C@H](C)CN([C@H](C)CO)C(=O)c2cc(N(C)C)ccc2O1	-0.9	3.3	5.6	7.7	3.5	x
COC(=O)c1cc(=O)n(Cc2cccs2)c(=Nc2ccc(F)cc2)s1	x	-2.0	9.2	2.1	-4.8	-3.6
O=C(COC(=O)Cc1ccc(F)cc1)NCCc1ccccc1	42.7*	-4.4	-3.4	x	-9.7	-11.9
COc1ccc(Cl)cc1-c1cc(C(=O)N[C@H](C)c2ccccc2)[nH]n1	-13.3	73.7*	-1.5	4.1	-8.3	x
COc1ccccc1C(=O)Nc1ccc2c(c1)OC[C@@H](C)N(CC1CC1)C[C@@H](C)[C@H](OC)CN(C)C2=O	2.4	x	x	x	x	x
COC(=O)c1ccc(OC)c(OC2CCCC2)c1	46.8*	4.5	-1.2	x	-13.9	0.3
COc1cc(C=C2C(=O)C=CC2=O)ccc1O	52.4*	-1.8	-12.2	x	7.8	x
c1ccc2c(c1)nc(N1CCCCCC1)c1nncn12	46.8	17.0	3.3	2.7	-80.7	x
SMILES	GSIS activator	DENV2 CPE rescue	AF4-AF9 inh	RAD54 branch	RAD52 anneal inh	dFosB act
COc1ccc(S(=O)(=O)Nc2ccc3c(c2)C(=O)N([C@@H](C)CO)C[C@H](C)[C@@H](CN(C)Cc2ccc4c(c2)OCO4)OCCCC[C@H](C)O3)cc1	-20.2	19.3	0.5	-7.2	21.4	x
COc1ccc(C(=O)NC2CCCc3ccccc32)cc1 (stereo not drawn)	3.6	-0.5	0.1	x	-10.3	-2.1
CCCc1c(C(=O)N/N=C/c2ccoc2)nnn1-c1nonc1N	-11.5	20.8*	2.0	8.7	-17.2	x
O=C(C[C@@H]1C=C[C@@H](NC(=O)c2cccc(F)c2)[C@H](CO)O1)NCc1ccc(Oc2ccccc2)cc1	15.6	-7.4	-8.8	-10.6	-14.5	x
C[C@@H]1CCCCO[C@H](CN(C)CC2CCCCC2)[C@@H](C)CN([C@@H](C)CO)C(=O)c2cc(NS(=O)(=O)c3cccs3)ccc2O1	-3.4	-0.8	-7.9	13.1	29.4	x
C[C@H]1CN([C@@H](C)CO)C(=O)CCCn2nncc2CO[C@@H]1CN(C)S(=O)(=O)c1ccccc1F	-5.2	70.0*	-0.1	5.8	-6.3	x
Cc1ccc(CNC(=O)CCCC(=O)c2ccccc2)cc1	31.8	0.2	-2.8	-3.9	-8.1	-4.9
CCCNC(=O)[C@@H]1[C@@H](CO)[C@@H]2Cn3c(ccc(-c4ccc(F)cc4)c3=O)[C@@H]2N1CCC	-4.9	-0.2	1.5	-3.9	3.2	x
C[C@@H]1CN([C@H](C)CO)C(=O)Cc2cc(NS(=O)(=O)c3cn(C)cn3)ccc2O[C@H]1CN(C)Cc1ccc(C(=O)Nc2ccccc2N)cc1	-1.9	-2.0	0.8	x	2.1	x
COc1ccc(S(=O)(=O)N(C)C[C@@H]2Oc3ccc(NS(=O)(=O)c4cccs4)cc3C(=O)N([C@@H](C)CO)C[C@@H]2C)cc1	-10.2	-12.8	-0.8	-5.2	-14.6	x
C[C@H]1CN([C@@H](C)CO)C(=O)c2cc(NC(=O)CCCCCC(=O)Nc3ccccc3N)ccc2O[C@H]1CN(C)C(=O)Nc1ccccc1	-6.5	-3.1	-1.8	x	-2.7	x

Assay outcomes (PubChem BioAssay)
